According to PubChem BioAssay (EPA / NIEHS):
A structure can be active in one record and inactive in another. Activity calls are given as the source filed them. The calls were made as follows: active = hit-call score of the fitted dose curve at least 0.9, where 1 is the maximum; inactive = score below 0.9.

Target: CCAAT/enhancer-binding protein beta (Homo sapiens) (UniProt P17676)
Assay: ATG_C_EBP_CIS: Attagene CIS-FACTORIAL HepG2 Assay for human CCAAT/Enhancer Binding Protein (C/EBP) beta (AID 2282927)
Settings: HepG2 Attagene cis-factorial transcription factor reporter; actives raise or lower the signal
Method: ATG_CIS is a cell-based, multiplexed-readout assay that uses HepG2, a human liver cell line, with measurements taken at 24 hours after chemical dosing in a 24-well plate.ATG_C_EBP_CIS is one of 52 assay component(s) measured or calculated from the ATG_CIS assay. It is designed to make measurements of mRNA induction, a form of inducible reporter, as detected with fluorescence intensity signals by Reverse transcription polymerase chain reaction (RT-PCR) and Capillary electrophoresis technology.Data from the assay component ATG_C_EBP_CIS was analyzed into 1 assay endpoint. This assay endpoint, ATG_C_EBP_CIS, was analyzed with bidirectional fitting relative to DMSO as the negative control and baseline of activity. Using a type of inducible reporter, measures of mRNA for gain or loss-of-signal activity can be used to understand the reporter gene at the transcription factor-level as they relate to the gene CEBPB. Furthermore, this assay endpoint can be referred to as a primary readout, because this assay has produced multiple assay endpoints where this one serves a reporter gene function. To generalize the intended target to other relatable targets, this assay endpoint is annotated to the dna binding intended target family, where the subfamily is basic leucine zipper.
Human liver HepG2 cells are transiently transfected with multiple reporter transcription units (MRTUs) in 6-well plates using FuGene 6 reagent (Roche; 3 ml FuGene/1 mg DNA). The MRTU constructs are regulated by a cis-regulating element (promoter). […] A major difference between the CIS and TRANS system is that in CIS activities of endogenous TFs are measured, whereas the TRANS assay evaluates changes in activities of exogenous, chimeric NR-Gal4 proteins. […] At the end of 24 hour incubation, total RNA was isolated using TriZol reagent (Invitrogen). The isolated RNA is then reverse-transcribed using oligo(dT) primer and Mo-MLV reverse transcriptase (Invitrogen) with DNAse I (Ambion) treatment for 30 min. The one-tenth of the produced cDNA was amplified by PCR using Taq DNA polymerase (Invitrogen) and two reporter sequence-specific primers. The PCR products were fluorescently labeled by primer extension with 6-arboxyfluorescein (6-FAM) 5'-labeled reporter sequence-specific primer (2 min at 95 C, 20 s at 68 C and 10 min at 72 C) and these products were digested with 5U of HpaI (New England Biolabs) for 2h at 37 C. The fragments were purified using Qiaquick PCR columns (Qiagen), analyzed on an ABI 3130xL genetic analyzer (Applied Biosystems) with peak positions identified by using a set of X-rhodamine (ROX)-labeled MapMarker1000 molecular weight standards (BioVentures). The raw capillary electrophoresis data was processed using Attagraph software (Attagene).

Sequence of CCAAT/enhancer-binding protein beta (Homo sapiens) (P17676 whole entry, looked up): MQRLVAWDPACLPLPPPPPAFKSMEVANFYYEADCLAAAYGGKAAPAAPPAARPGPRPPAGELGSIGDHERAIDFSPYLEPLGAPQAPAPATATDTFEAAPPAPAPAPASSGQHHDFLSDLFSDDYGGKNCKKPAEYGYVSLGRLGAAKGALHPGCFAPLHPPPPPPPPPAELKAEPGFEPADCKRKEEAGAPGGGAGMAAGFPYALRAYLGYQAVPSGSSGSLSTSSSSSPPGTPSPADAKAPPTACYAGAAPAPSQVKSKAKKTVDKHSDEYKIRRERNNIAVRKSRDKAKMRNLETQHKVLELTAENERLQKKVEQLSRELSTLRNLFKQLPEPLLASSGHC

Row | SMILES | outcome | AC50
1 | C=C(C)CCCC(C)CCO (stereo not given) | inactive | 
2 | CCCCCCCCCO | inactive | 
3 | COc1cc(OC)c2ccc(=O)oc2c1 | inactive | 
4 | NC(N)=S | inactive | 
5 | CCCCCC1C(=O)CCC1CC(=O)OC (stereo not given) | inactive | 
6 | CC1=CCC(C(C)C)=CC1 | inactive | 
7 | c1ccc(Cc2ccccc2)cc1 | inactive | 
8 | C=CCCCCCCCCC(=O)OCC | inactive | 
9 | CCCCCCCCCCCCCCCCCC(=O)OCCCCCCCCCCCCCC(C)C | inactive | 
10 | CCCCOCCOCCOCCO | inactive | 
11 | CC(C)COC(=O)c1ccccc1 | inactive | 
12 | CCNC(=S)NCC | inactive | 
13 | O=C(O)c1cc2ccccc2cc1O | inactive | 
14 | CN(C)C | inactive | 
15 | Cc1cccc(O)c1 | inactive | 
16 | O=C1OC2(c3ccc(O)cc3Oc3cc(O)ccc32)c2ccccc21 | inactive | 
17 | O=c1cc[nH]cc1 | inactive | 
18 | C=C(C)C(=O)OCCC(C)OC(=O)C(=C)C (stereo not given) | inactive | 
19 | CCO[Si](CCC#N)(OCC)OCC | inactive | 
20 | ClCCOCCOCCCl | inactive | 

Row | SMILES | outcome | AC50
21 | CCOCC(C)O (stereo not given) | inactive | 
22 | CCCc1ccc(O)cc1 | inactive | 
23 | CC(O)COCC(C)O (stereo not given) | inactive | 
24 | CCCC(O)C(CC)CO (stereo not given) | inactive | 
25 | CC(=O)c1ccc(C)cc1 | inactive | 
26 | CC(C)N(c1ccccc1)C(C)C | inactive | 
27 | OCC=Cc1ccccc1 | inactive | 
28 | COc1ccccc1O | inactive | 
29 | NC(=O)c1cnccn1 | inactive | 
30 | CC(C)C(=O)OCC=Cc1ccccc1 | inactive | 
31 | CCC(C)(C)C1CCC(OC)CC1 (stereo not given) | inactive | 
32 | CC(C)(C)c1ccc(S)cc1 | inactive | 
33 | NS(=O)(=O)c1cc(C(=O)O)c(NCc2ccco2)cc1Cl | inactive | 
34 | CC(C)(O)CCc1ccccc1 | inactive | 
35 | Nc1ccc(N)c([N+](=O)[O-])c1 | inactive | 
36 | CCC(C)(CCCC(C)C)OC(C)=O (stereo not given) | inactive | 
37 | O=C(O)C1=NN(c2ccc(S(=O)(=O)O)cc2)C(=O)C1 | inactive | 
38 | c1ccc(OCCOc2ccccc2)cc1 | inactive | 
39 | O=C(c1ccc(OCCN2CCCCC2)cc1)c1c(-c2ccc(O)cc2)sc2cc(O)ccc12 | inactive | 15.2 µM (active)
